Experiment [1] can be described thus: NCI Yeast Anticancer Drug Screen. Data for the rad50 strain (AID 155).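 Also: 0% = growth of vehicle-only cultures of the same strain.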 Conditions: S. cerevisiae rad50 strain growth inhibition, hits give high values. In short, it runs like this:
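Inhibition values express reduced yeast growth in compound-treated cultures relative to vehicle-treated controls.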

The nature of experiment [2]: NCI Yeast Anticancer Drug Screen. Data for the mec2-1 strain (AID 157). Conditions: S. cerevisiae mec2-1 strain, hits give high values. In short, it runs like this: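 Compounds were applied to mec2-1 yeast cells. Their growth was then compared with that of vehicle-treated cultures to give growth inhibition.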
Experiment [3] is described as follows: NCI Yeast Anticancer Drug Screen. Data for the sgs1 mgt1 strain (AID 161).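 Also: 0% = growth of cultures given vehicle only.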 The settings on record: S. cerevisiae sgs1 mgt1 strain, hits give high values. In short, it runs like this:
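Yeast cells carrying a defined DNA-repair defect were exposed to test compounds. Growth inhibition was measured relative to vehicle-treated controls.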

Experiment [4] is described as follows: NCI Yeast Anticancer Drug Screen. Data for the cln2 rad14 strain (AID 165).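 Also: 0% = growth equal to vehicle treated cultures.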 The settings on record: S. cerevisiae cln2 rad14 strain, hits give high values. In short, it runs like this:
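Strain: cln2 rad14 yeast, altered in cell cycle control and DNA damage repair. Read-out: growth inhibition vs vehicle.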

Experiment [5] can be described thus: NCI Yeast Anticancer Drug Screen. Data for the bub3 strain (AID 167). Conditions: S. cerevisiae bub3 mutant strain, hits give high values. In short, it runs like this:
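Steps: expose the mutant yeast strain to compound; grow alongside vehicle-treated cultures; measure growth; express inhibition against the vehicle cultures.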

The nature of experiment [6]: NCI Yeast Anticancer Drug Screen. Data for the mlh1 rad18 strain (AID 175). The settings on record: S. cerevisiae mlh1 rad18 strain growth inhibition, hits give high values. In outline: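 A repair-deficient yeast strain is exposed to test compound, and growth is scored relative to vehicle-treated controls.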
The mark [7] stands for this setting: at 5.0 µM (retest, dose inferred, filed as 0.5).
Setting [8] is: at 50.0 µM (retest, dose inferred, filed as 5.0).

Compounds without any hit were thinned out: in the full panel of roughly 79,000, 15% have a hit. Values without a mark were called inactive. Active and inactive are the calls of the source. Rule as the data show it: active = growth inhibition above about 70%; inactive = the rest.

Turning to `Cc1nc2[nH]cc(C)c2c(=O)[nH]1`, the growth inhibition in experiment [1] (setting [7]) is 6%; in experiment [1] (setting [8]), -11%; in experiment [1] (at 50.0 µM), -24.8%; in experiment [2] (setting [7]), -4%; in experiment [2] (setting [8]), -14%; in experiment [2] (at 50.0 µM), -2.25%. Also, the growth inhibition in experiment [3] (setting [7]) is -1%; in experiment [3] (setting [8]), -7%; in experiment [3] (at 50.0 µM), 4.1%; in experiment [4] (setting [7]), -11%; in experiment [4] (setting [8]) it was -4%; in experiment [4] (at 50.0 µM) it was 35.1%. The growth inhibition was 2% in experiment [5] (setting [7]); -15% in experiment [5] (setting [8]); 4.6% in experiment [5] (at 50.0 µM); -10% in experiment [6] (setting [7]); -14% in experiment [6] (setting [8]); -8.2% in experiment [6] (at 50.0 µM).
Take `C=CC1(c2ccc(-c3ccccc3)cc2)OCCO1`: the growth inhibition is 1% in experiment [1] (setting [7]); 14% in experiment [1] (setting [8]); 51.3% in experiment [1] (at 50.0 µM); 2% in experiment [2] (setting [7]); 6% in experiment [2] (setting [8]); 41.5% in experiment [2] (at 50.0 µM). Further, the growth inhibition is -4% in experiment [3] (setting [7]); -10% in experiment [3] (setting [8]); 74.4% (active) in experiment [3] (at 50.0 µM); 19% in experiment [4] (setting [7]); 8% in experiment [4] (setting [8]); 7.15% in experiment [4] (at 50.0 µM). The growth inhibition in experiment [5] (setting [7]) is -22%; in experiment [5] (setting [8]), -6%; in experiment [5] (at 50.0 µM) it was 64.1%; in experiment [6] (setting [7]), -17%; in experiment [6] (setting [8]), 0%; in experiment [6] (at 50.0 µM) it was 49.5%.
In the case of `O=C1C=CC(=O)c2c(O)c(N3CCC[C@@H]3CO)c(Cl)c(O)c21`, the growth inhibition in experiment [1] (setting [7]) is 20%; in experiment [1] (setting [8]), 65%; in experiment [1] (at 50.0 µM), 30.1%; in experiment [2] (setting [7]), 30%; in experiment [2] (setting [8]), 64%; in experiment [2] (at 50.0 µM), 41.5%. Also, the growth inhibition was 25% in experiment [3] (setting [7]); 52% in experiment [3] (setting [8]); 51.2% in experiment [3] (at 50.0 µM); 19% in experiment [4] (setting [7]); 36% in experiment [4] (setting [8]); 30.2% in experiment [4] (at 50.0 µM). Besides, the growth inhibition in experiment [5] (setting [7]) is 21%; in experiment [5] (setting [8]), 29%; in experiment [5] (at 50.0 µM), 72.2% (active); in experiment [6] (setting [7]) it was 26%; in experiment [6] (setting [8]), 71% (active); in experiment [6] (at 50.0 µM), 4.25%.
Take `O=c1ccnc(Sc2ccc([N+](=O)[O-])cc2[N+](=O)[O-])[nH]1`: the growth inhibition is 16% in experiment [1] (setting [7]); 94% (active) in experiment [1] (setting [8]); 47.2% in experiment [1] (at 50.0 µM); 8% in experiment [2] (setting [7]); 94% (active) in experiment [2] (setting [8]); 54.6% in experiment [2] (at 50.0 µM). For the same molecule, the growth inhibition was 2% in experiment [3] (setting [7]); 87% (active) in experiment [3] (setting [8]); 84% (active) in experiment [3] (at 50.0 µM); 1% in experiment [4] (setting [7]); 74% (active) in experiment [4] (setting [8]); 59.1% in experiment [4] (at 50.0 µM). Further, the growth inhibition in experiment [5] (setting [7]) is -1%; in experiment [5] (setting [8]), 92% (active); in experiment [5] (at 50.0 µM), 52.5%; in experiment [6] (setting [7]) it was 2%; in experiment [6] (setting [8]), 93% (active); in experiment [6] (at 50.0 µM), 49.6%.
Consider `NC(=S)N1N=C2c3ccccc3CCC[C@H]2[C@@H]1c1ccccc1`, for which the growth inhibition in experiment [1] (setting [7]) is 23%; in experiment [1] (setting [8]), 34%; in experiment [1] (at 50.0 µM) it was 73.2% (active); in experiment [2] (setting [7]) it was 16%; in experiment [2] (setting [8]) it was 27%; in experiment [2] (at 50.0 µM), 70.1% (active). Also, the growth inhibition in experiment [3] (setting [7]) was 21%; in experiment [3] (setting [8]), 43%; in experiment [3] (at 50.0 µM) it was 77.1% (active); in experiment [4] (setting [7]), 12%; in experiment [4] (setting [8]), 13%; in experiment [4] (at 50.0 µM), 63.9%. Further, the growth inhibition in experiment [5] (setting [7]) was 25%; in experiment [5] (setting [8]) it was 47%; in experiment [5] (at 50.0 µM), 74.2% (active); in experiment [6] (setting [7]) it was 17%; in experiment [6] (setting [8]), 48%; in experiment [6] (at 50.0 µM), 69.5%.
Take `O=C(CC(=O)c1ccccc1)CC(O)(c1ccccc1)c1ccccc1`: the growth inhibition in experiment [1] (setting [7]) is 30%; in experiment [1] (setting [8]), 90% (active); in experiment [1] (at 50.0 µM), 84.9% (active); in experiment [2] (setting [7]), 32%; in experiment [2] (setting [8]) it was 94% (active); in experiment [2] (at 50.0 µM), 89.1% (active). In addition, the growth inhibition in experiment [3] (setting [7]) is 26%; in experiment [3] (setting [8]) it was 89% (active); in experiment [3] (at 50.0 µM), 89.7% (active); in experiment [4] (setting [7]) it was 27%; in experiment [4] (setting [8]), 72% (active); in experiment [4] (at 50.0 µM), 87.6% (active). Besides, the growth inhibition in experiment [5] (setting [7]) is 42%; in experiment [5] (setting [8]) it was 94% (active); in experiment [5] (at 50.0 µM), 87.9% (active); in experiment [6] (setting [7]), 42%; in experiment [6] (setting [8]) it was 88% (active); in experiment [6] (at 50.0 µM) it was 86.5% (active).
With `CC(=O)OCCn1c2nc(=O)[nH]c(=O)c-2nc2cc(C)c(C)cc21`, the growth inhibition is -4% in experiment [1] (setting [7]); 18% in experiment [1] (setting [8]); 0.8% in experiment [1] (at 50.0 µM); 0% in experiment [2] (setting [7]); 18% in experiment [2] (setting [8]); -3.35% in experiment [2] (at 50.0 µM). Besides, the growth inhibition is 1% in experiment [3] (setting [7]); 81% (active) in experiment [3] (setting [8]); 35% in experiment [3] (at 50.0 µM); -4% in experiment [4] (setting [7]); 2% in experiment [4] (setting [8]); -42.9% in experiment [4] (at 50.0 µM). For the same molecule, the growth inhibition in experiment [5] (setting [7]) was -1%; in experiment [5] (setting [8]), 1%; in experiment [5] (at 50.0 µM), 8%; in experiment [6] (setting [7]), 9%; in experiment [6] (setting [8]) it was 14%; in experiment [6] (at 50.0 µM), 47.5%.
Turning to `C=C1C(=O)O[C@@H]2C[C@@]3(C)CCC[C@H](C)C3=C[C@H]12` (tested in a mixture with another compound), the growth inhibition in experiment [1] (setting [7]) is 9%; in experiment [1] (setting [8]), 96% (active); in experiment [1] (at 50.0 µM), 91.8% (active); in experiment [2] (setting [7]), 14%; in experiment [2] (setting [8]), 97% (active); in experiment [2] (at 50.0 µM) it was 93% (active). The growth inhibition in experiment [3] (setting [7]) was 4%; in experiment [3] (setting [8]), 97% (active); in experiment [3] (at 50.0 µM), 92.3% (active); in experiment [4] (setting [7]), 30%; in experiment [4] (setting [8]), 91% (active); in experiment [4] (at 50.0 µM) it was 90% (active). For the same molecule, the growth inhibition is 13% in experiment [5] (setting [7]); 98% (active) in experiment [5] (setting [8]); 91.2% (active) in experiment [5] (at 50.0 µM); 19% in experiment [6] (setting [7]); 98% (active) in experiment [6] (setting [8]); 91.5% (active) in experiment [6] (at 50.0 µM).
For `C=C1CC2(CCS(=O)(=O)c3ccccc32)OC1=O` (stereo not given), the growth inhibition in experiment [1] (setting [7]) was 2%; in experiment [1] (setting [8]) it was 27%; in experiment [1] (at 50.0 µM) it was 25.6%; in experiment [2] (setting [7]), 5%; in experiment [2] (setting [8]) it was 35%; in experiment [2] (at 50.0 µM) it was 60.6%. Further, the growth inhibition in experiment [3] (setting [7]) was 7%; in experiment [3] (setting [8]), 37%; in experiment [3] (at 50.0 µM) it was 69%; in experiment [4] (setting [7]), 6%; in experiment [4] (setting [8]), 15%; in experiment [4] (at 50.0 µM), 36.6%. In addition, the growth inhibition was 2% in experiment [5] (setting [7]); 47% in experiment [5] (setting [8]); 46.6% in experiment [5] (at 50.0 µM); 2% in experiment [6] (setting [7]); 49% in experiment [6] (setting [8]); 48.9% in experiment [6] (at 50.0 µM).
With `CN(C)C(C)(C)CCNc1c2ccccc2nc2cccc([N+](=O)[O-])c12`, the growth inhibition was 96% (active) in experiment [1] (setting [7]); 97% (active) in experiment [1] (setting [8]); 96% (active) in experiment [1] (at 50.0 µM); 98% (active) in experiment [2] (setting [7]); 100% (active) in experiment [2] (setting [8]); 94.6% (active) in experiment [2] (at 50.0 µM). Besides, the growth inhibition is 98% (active) in experiment [3] (setting [7]); 99% (active) in experiment [3] (setting [8]); 96.7% (active) in experiment [3] (at 50.0 µM); 98% (active) in experiment [4] (setting [7]); 99% (active) in experiment [4] (setting [8]); 94.5% (active) in experiment [4] (at 50.0 µM). In addition, the growth inhibition in experiment [5] (setting [7]) was 96% (active); in experiment [5] (setting [8]), 99% (active); in experiment [5] (at 50.0 µM), 97.2% (active); in experiment [6] (setting [7]) it was 98% (active); in experiment [6] (setting [8]), 100% (active); in experiment [6] (at 50.0 µM) it was 98% (active).

Source of the values: PubChem BioAssay (NCI).
